The list is not random: actives were taken first. Their share in the collection is about 17%.
DT40 TDP1 CPT: qHTS for Inhibitors of human tyrosyl-DNA phosphodiesterase 1 (TDP1): qHTS in cells in presence of CPT; AID 686979, 2013; chicken DT40 Tdp1-/-;hTDP1 cells + 20 nM CPT, ATP luminescence, 48 h; Potency, µM (series often up to 46.2 µM), without a hit: at the top dose activity change, negative = growth inhibition, most hits filed as inhibitors; 12% of 420,000 active; also: % is scaled to controls: 0 for no effect and ±100 for the full control effect; nearly all actives have a fitted effect of over 55% in size
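Chicken DT40 Tdp1-/- cells complemented with human TDP1, 400 cells/well, exposed to compounds plus 20 nM camptothecin for at least 48 h at 37 C; viability read as ATP content by CellTiter-Glo luminescence.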
ATXN2 expr inh: Primary qHTS for Inhibitors of ATXN expression; HEK-293 ATXN2-luciferase reporter, luminescence, 24 h; Potency, µM (doses to about 57 µM), without a hit: at the top dose activity change, negative = inhibition, usual class: inhibitors; 0.72% of 360,000 active; AID 1745845, 2022; also: % is scaled to controls: 0 for no effect and ±100 for the full control effect; nearly all actives have a fitted effect of over 55% in size
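qHTS (up to 57 uM final) was run with 24 h compound exposure of reporter cells at 37 °C. Each well was multiplexed: SteadyGlo luminescence measured ATXN2-luciferase expression after a fluorogenic Gly-Phe-AFC viability readout (25 uM final).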
ATXN viability: Viability Counterscreen for Primary qHTS for Inhibitors of ATXN expression | S2 cells (HEK-293 line with an ATXN2-luciferase reporter) viability, CellTiter-Fluor protease fluorescence, 24 h | Potency, µM (series often up to 56.7 µM), usual class: cytotoxic | 0.49% of 400,000 active | AID 651635, 2014; also: nearly all actives have a fitted effect of over 40% in size
DT40 TDP1 no CPT: qHTS for Inhibitors of human tyrosyl-DNA phosphodiesterase 1 (TDP1): qHTS in cells in absence of CPT | AID 686978, 2013 | 15% of 420,000 active | Potency, µM (series often up to 46.2 µM), for inactives: top-dose activity change, negative = growth inhibition, hits mostly inhibitors | DT40 Tdp1-/- hTDP1 cells, no CPT, ATP luminescence, 48 h; also: % is scaled to controls: 0 for no effect and ±100 for the full control effect; nearly all actives have a fitted effect of over 55% in size
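Growth kinetics read by CellTiter-Glo luminescence after ≥48 hr at 37 °C. Cells: DT40 Tdp1-/- stably carrying human TDP1, 400 per well, compound exposure in the absence of CPT (DMSO vehicle).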
HepG2 viability: qHTS for Inhibitors of TGF-b: Cytotox Counterscreen; Potency, µM (highest dose often 46.1 µM), without a hit: at the top dose activity change, negative = cytotoxicity, most hits filed as cytotoxic; 0.76% of 410,000 active; HepG2 CAGA-GFP viability, ATP luminescence, 18 h
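HepG2 CAGA-GFP cells (1000/well, DMEM with 1% FBS) received compound, then TGF-beta at 500 pg/mL final, and were incubated 18 hours at 37 degrees C. Viability was read by CellTiter-Glo luminescence. Media-only wells were set as complete cell-killing and DMSO as no toxicity.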
TGFb SMAD3 inh: qHTS for Inhibitors of TGF-b. 1.2% of 410,000 active. HepG2 CAGA-GFP TGF-b/SMAD3 reporter, GFP fluorescence, 18 h; TGF-beta stimulated, 500 pg/mL final. Potency, µM (doses to about 46.1 µM), for inactives: at the top dose activity, negative = inhibition, hits mostly inhibitors; also: % is scaled to controls: 0 for no effect and ±100 for the full control effect; nearly all actives have a fitted effect of over 65% in size
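Cell-based qHTS in HEPG2 carrying a CAGA-GFP Smad reporter; compounds added before 500 pg/mL final TGF-beta, 18 h incubation at 37 degrees C, GFP fluorescence quantified per cell by imaging cytometry.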
The depositor's hits bear a star; i = inactive; ? = inconclusive; · = not tested or not shown; [ ] = remark or other dose. Calls follow the shape of the dose curve; as a rule, active = well fitted curve in the direction sought with a large enough effect; inconclusive = small, poorly fitted or top-dose-only effect, or another doubt; inactive = no such curve, though single readings can be large; an effect the other way counts as inactive or inconclusive. Potency is read from the fitted curve at half-maximal effect.

SMILES	DT40 TDP1 CPT	ATXN2 expr inh	ATXN viability	DT40 TDP1 no CPT	HepG2 viability	TGFb SMAD3 inh
Cc1ccc(CNC(=O)CN(c2cccc(C)c2C)S(=O)(=O)c2ccccc2)cc1	16.4µM*	-30.8%	i	16.4µM*	-13.2%	?
COc1ncc2ncc(=O)n(Cc3cccs3)c2n1	-5.3%	·	·	-20.8%	·	·
CCCCCOc1ccc(NC(=O)C(=O)NCCC2=CCCCC2)cc1	-17.1%	-5.0%	i	?	16.2%	6.9%
CC(=O)NC(=C(Cl)Cl)S(=O)(=O)c1ccccc1	11.6µM*	?	i	8.2µM*	-19.3%	-4.1%
COc1ccc(-c2c(-c3ccccc3OC)oc3ccccc23)cn1	?	1.6%	i	?	-26.4%	?
O=[N+]([O-])c1cnc(Sc2ccncn2)c([N+](=O)[O-])c1	1.16µM*	·	?	1.16µM*	-98.5%	?
NC(=O)NCC1CC1	1.1%	0.3%	i	-19.1%	-8.8%	-3.9%
COc1ccccc1NC(=O)CSc1nc(-c2cccc(Cl)c2)nc2c1Cc1c(CO)cnc(C)c1O2	1.7%	11.5%	i	-9.4%	-4.2%	-0.9%
N#C/C(=C\c1cn(CC(=O)N2CCCCC2)c2ccccc12)C(=O)NCc1ccc2c(c1)OCO2	-5.5%	1.3%	?	1.3%	29.1%	11.3%
CCCN(Cc1nc2cc(Cl)ccc2c(=O)[nH]1)C(=O)c1ccc(S(=O)(=O)N2CCCC2)cc1	?	·	?	20.6µM*	-38.4%	?
COc1cc2c(cc1[N+](=O)[O-])-c1ccc([N+](=O)[O-])cc1C2=NNC(N)=S	?	·	?	7.31µM*	28.3%	5.1%
O=C(COc1cccc(C(F)(F)F)c1)Nc1cccc(S(=O)(=O)NC2=NCCCCC2)c1	23.1µM*	-15.8%	i	25.9µM*	-15.7%	-17.0%
Clc1cc(CSc2ccccc2)nc(-c2ccccc2)n1	7.6%	7.6%	?	6.4%	1.9%	-26.5%
COc1cccc(-c2cccc(NC(=O)C3CCN(Cc4nccs4)CC3)c2)c1	13.6%	-2.3%	i	-2.4%	3.7%	-10.6%
Cc1cccc2nc(-c3cccnc3)c(NCCC(C)C)n12	9.2µM*	-3.1%	i	16.4µM*	-10.5%	?
COC(=O)c1c(SCC(=O)Nc2cc(F)ccc2F)[nH]c2ccc(C)cc2c1=O	8.2µM*	-9.5%	i	8.2µM*	-19.9%	?
Cc1ccc(/C=C2\SC(=S)N(CCCC(=O)N3CCOCC3)C2=O)cc1	?	?	?	?	0.0%	3.8%
Cc1ccc(C(=O)CC(=O)c2ccccc2)cc1	?	·	i	?	-8.5%	-2.0%
CCOC(=O)C1=C(C)N(CCCC(=O)O)C(=O)NC1c1ccc(OC)cc1 (stereo not drawn)	-5.9%	7.1%	i	4.3%	29.8%	30.0%
CCOc1ccc(Br)cc1S(=O)(=O)N1CCSC1	-12.5%	-14.8%	i	-22.1%	2.6%	0.4%
COc1cccc(C=NNC(=S)NN=Cc2cccc(OC)c2OC)c1OC	4.61µM*	1.4%	i	4.11µM*	1.9%	-4.2%
O=c1[nH]c(SCCc2ccccc2)nc2c1CCC2	?	0.5%	i	7.31µM*	-5.7%	-4.6%
O=C(CN1CCCCCCC1)Nc1cccc(Cl)c1Cl	-26.5%	-13.6%	i	?	-17.4%	1.0%
CC(=O)N1CCC2(CCCN(C(=O)Nc3cccc(F)c3)C2)CC1	-5.0%	·	·	8.2%	·	·
COc1cc(CN(C(=O)COc2ccc(Cl)c(C)c2)c2ccccn2)cc(OC)c1OC	11.6µM*	-1.5%	i	10.3µM*	-38.2%	-43.3%
SMILES	DT40 TDP1 CPT	ATXN2 expr inh	ATXN viability	DT40 TDP1 no CPT	HepG2 viability	TGFb SMAD3 inh
N#C/C(=C\C=C\c1ccccc1[N+](=O)[O-])C(=O)NC1CCCCC1	9.2µM*	?	?	9.2µM*	-30.2%	?
Cc1ccc(NC(=O)CSc2n[nH]c(-c3ccncc3)n2)cc1C	-14.4%	-5.2%	i	-15.4%	-14.3%	?
Cc1cc(N2CCCCC2)nc2ccc(NC(=O)c3ccc(Br)o3)cc12	?	-28.9%	?	?	-28.1%	-17.1%
CCCOc1ccccc1OCC(=O)Nc1cccc(S(=O)(=O)NC2=NCCC2)c1	?	-5.4%	i	14.6µM*	-16.3%	18.7%
C=C1CCN(C(Cc2ccccc2)C(=O)NC2CCN(Cc3ccccc3)CC2)S(=O)(=O)c2ccccc21 (stereo not drawn)	·	·	·	·	4.1%	-7.1%
CCc1ccc(CCC(=O)Nc2sc3c(c2C#N)CCCC3)o1	5.01µM*	0.8%	?	3.55µM*	-1.3%	-35.4%
O=C(N/N=C/c1cc2ccccc2nc1Cl)/C(=C/c1cccs1)NC(=O)c1ccccc1	23.1µM*	2.9%	i	?	3.4%	-1.0%
COc1ccc(OC)c(Nc2cc(-c3ccccc3)nc(N)n2)c1	0.651µM*	1.7%	?	0.731µM*	-10.8%	-2.9%
Cc1nc2ccc(NC(=O)CS(=O)(=O)c3ccccc3)cc2s1	11.4%	35.2%	i	2.7%	6.3%	-6.9%
CN1CCN(c2ncc3nc(-c4cccc(C#N)c4)c(=O)n(CCC#N)c3n2)CC1	?	·	·	20.6µM*	·	·
CNC(=O)c1c(NC(=O)c2ccc(S(=O)(=O)N3CCCc4ccccc43)cc2)sc2c1CCN(C)C2	23.1µM*	?	i	13µM*	-36.2%	6.5%
CC1CCC2C(=O)N(c3ccc(C(=O)Oc4cccc5cccnc45)cc3)C(=O)C2C1 (stereo not drawn)	0.731µM*	-38.2%	·	0.651µM*	-40.4%	0.0%
